# Measured values reported in PubChem BioAssay AID596 (National Center for Advancing Translational Sciences (NCATS), 2007).
# The campaign covered roughly 71,000 compounds. About 1,400 (2%) were called active. About 3% were inconclusive and are not listed. Many of the other results were omitted from the sample, so actives are more common in it than they were. Unmarked numbers belong to inactive results. Calls follow the shape of the dose curve; as a rule, active = well fitted curve in the direction sought with a large enough effect; inconclusive = small, poorly fitted or top-dose-only effect; inactive = no such curve, though single readings can be large or run the other way.
# Biological target: Microtubule-associated protein tau (Homo sapiens) (UniProt P10636)
# Sequence (P10636 whole entry, looked up): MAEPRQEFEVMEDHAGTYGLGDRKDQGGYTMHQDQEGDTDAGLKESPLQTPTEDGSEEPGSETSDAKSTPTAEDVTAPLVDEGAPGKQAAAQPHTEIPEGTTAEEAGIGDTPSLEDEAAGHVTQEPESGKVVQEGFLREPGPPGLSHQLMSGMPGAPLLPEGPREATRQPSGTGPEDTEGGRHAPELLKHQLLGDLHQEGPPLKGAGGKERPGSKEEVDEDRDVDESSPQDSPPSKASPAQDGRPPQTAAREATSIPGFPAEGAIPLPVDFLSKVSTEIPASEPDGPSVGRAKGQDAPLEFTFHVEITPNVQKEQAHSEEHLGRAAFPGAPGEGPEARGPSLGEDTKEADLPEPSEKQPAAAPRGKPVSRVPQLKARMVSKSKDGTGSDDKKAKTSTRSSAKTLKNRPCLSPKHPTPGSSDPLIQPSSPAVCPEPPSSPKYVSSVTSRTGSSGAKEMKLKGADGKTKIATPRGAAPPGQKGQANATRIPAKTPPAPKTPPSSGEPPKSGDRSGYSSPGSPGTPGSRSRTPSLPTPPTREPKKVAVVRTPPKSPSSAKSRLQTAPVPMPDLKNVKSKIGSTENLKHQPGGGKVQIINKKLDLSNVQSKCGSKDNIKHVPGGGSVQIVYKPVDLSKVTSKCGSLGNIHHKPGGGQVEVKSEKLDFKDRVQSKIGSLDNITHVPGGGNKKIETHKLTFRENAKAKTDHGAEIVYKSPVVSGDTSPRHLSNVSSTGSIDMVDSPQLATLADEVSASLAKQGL
# Assay: qHTS Assay for Tau Filament Binding;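 also: actives lower thioflavin S fluorescence by blocking filaments or displacing dye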
# Conditions: recombinant tau filaments, thioflavin S fluorescence, 15 h, filaments grown with octadecylsulfate alongside compound; series mostly up to 57.1 µM; activity change, negative = inhibition: at the top concentration
# From the text: NIH Molecular Libraries Screening Centers Network [MLSCN]
# NIH Chemical Genomics Center [NCGC]
# Assay Provider: Jeffrey A. Kuret, Ohio State University
# Tau monomers form filaments in vitro in the presence of anionic detergents or fatty acids. The dye Thioflavine S (ThS) binds to tau filaments and upon binding, increases in fluorescence several fold. Small molecules that displace ThS binding or prevent filament binding are identified by a reduction in ThS fluorescence. This assay used histidine-tagged, recombinant human tau protein containing the products of exons 2, 3, and 10 that was provided by Jeff Kuret, Ohio State University. To form filaments, 1 uM tau was incubated with 30 uM sodium octadecylsulfate (ODS) in reagent buffer (10 uM thioflavine S, 5 mM 1,4-dithioerythreitol (DTT), 100 mM sodium chloride, 10 mM HEPES pH 7.4) for 15 hrs at 37 C.
# NCGC Assay Protocol Summary:
# Assay Steps. Two uL/well of 2 uM tau in reagent buffer (10 uM thioflavine S, 5 mM DTT, 100 mM sodium chloride, 10 mM HEPES pH 7.4) was dispensed into solid black 1536-well plates. Twenty-three nL compound was transferred to the assay plate after which 2 uL/well of 60 uM ODS in reagent buffer was dispensed for a final assay volume of 4 uL /well. Following 15 hours of incubation at 37 C, fluorescence was detected by an Envision (Perkin Elmer) using 450/8 nm excitation and 510/23 nm emission.
# Keywords: NIH Roadmap, MLSCN, MLI, MLSMR, qHTS, NCGC, Alzheimer's disease, Neurofibrillary lesions, tau, tubulin assembly, microtubule stability, cytoskeletal integrity, fibrillization, thioflavin dyes, Amyloidgenic
# % is scaled to controls: 0 for no effect and ±100 for the full control effect; potency is read from the fitted curve at half-maximal effect.
Compound,"activity change, negative = inhibition",Potency
CC(Sc1nc2ccccc2c(=O)n1Cc1ccco1)C(=O)c1ccccc1 (configuration not stated),14.2%,
COc1ccccc1-c1nc(N2CCN(C)CC2)c2ccccc2n1,-25.5%,
COc1ccc(N)c(C)c1,-6.8%,
CCCC1CC(C)(C(=O)Cn2[nH]c(=O)ccc2=O)OC1=O (configuration not stated),0%,
C/C=C/C=C/C(=O)O,-9.3%,
O=C1C(=O)N(CCN2CCOCC2)C(c2ccccn2)/C1=C(/O)c1ccc(Cl)cc1 (configuration not stated),64.6%,
COc1cccc(Cn2c(=O)c(C)nc3cnc(Oc4ccccc4)nc32)c1,-14.4%,
NC[C@@H]1O[C@H](O[C@@H]2[C@H](O[C@@H]3O[C@H](CO)[C@@H](COC[C@H]4O[C@@H](CN)[C@@H](O)[C@@H](O)[C@@H]4N)[C@@H]3O)[C@@H](O)[C@@H](N)C[C@H]2N)[C@@H](N)[C@H](O)[C@@H]1O,-1.7% [at 25.6 µM],
CCOC(=O)CSc1nc2c(sc(=S)n2CCc2ccccc2)c(=O)n1Cc1ccco1,98.7%,
O=C(c1ccc2c(c1)N(Cc1ccc(F)cc1)C(=O)CS2)N1CCOCC1,-5.7%,
COc1cc([C@H]2c3cc4c(cc3[C@@H](O[C@@H]3O[C@H]5CO[C@@H](C)O[C@]5(O)C[C@H]3O)[C@@H]3COC(=O)[C@H]23)OCO4)cc(OC)c1O,0.5%,
O=C(CSc1nc2[nH]ncc2c(=O)n1-c1ccccc1)N1CCCc2ccccc21,13.4%,
COc1ccccc1CNc1nc(-c2c(C)noc2C)nc2ccccc12,91.2%,
CC(C)CNS(=O)(=O)c1ccc(OCC(=O)Nc2ccc3c(c2)OCO3)c(Cl)c1,101%,
c1ccc(CSc2nnc(-c3ccco3)c(-c3ccco3)n2)cc1,,7.94 µM (active)
O=C(O)CC(C(=O)O)C(CC(=O)O)C(=O)O (configuration not stated),-2.3%,
CCN(CC)CCN1C(=O)C(=O)/C(=C(/O)c2ccc(OC)c(OC)c2)C1c1ccccn1 (configuration not stated),,20 µM (active)
c1ccc(-c2oc3ncnc(N4CCOCC4)c3c2-c2ccccc2)cc1,1.3%,
C[N+](C)(CCCCCC[N+](C)(C)CCCN1C(=O)c2cccc3cccc(c23)C1=O)CCCN1C(=O)c2cccc3cccc(c23)C1=O,,2 µM (active)
O=C(OCC(COC(=O)c1ccccc1)(COC(=O)c1ccccc1)COC(=O)c1ccccc1)c1ccccc1,2.5%,
CC(C)OCCCNc1nc2c(c(=O)n(Cc3ccccc3F)c(=O)n2C)n1C,8.7%,
CNC(=O)C1(C)C=CC2(CCCCC2)N1C(C)=O (configuration not stated),-0.4%,
O=C1c2ccccc2C(O)N1Cc1ccccc1 (configuration not stated),2.9%,
CNc1nc(-c2ccccc2OC)nc2ccccc12,,12.6 µM (active)
COc1ccc(OC)c(Nc2nc(-c3ccc(O)c(O)c3)cs2)c1,,20 µM (active)
Cc1cccn2c(=O)c3cc(C#N)c(=O)n(CCCN4CCOCC4)c3nc12,2.6%,

Compound,"activity change, negative = inhibition",Potency
Cc1ccc(Cn2c(NC(=O)c3ccco3)nc3ccccc32)cc1,14.6%,
CCCC(=O)Nc1cc(OCC)c(NC(=O)NC2CCCCC2)cc1OCC,0.7%,
CCc1nnc(NC(=O)CSc2nnc(Cc3ccccc3)n2-c2ccc(OC)cc2)s1,-7.8%,
Cc1cc(C(=O)O)ccc1[N+](=O)[O-],,inactive
CCCn1c(SCC(N)=O)nnc1C(C)C,2.8%,
C[C@H](CCC(=O)O)[C@H]1CC[C@@H]2[C@H]3CC[C@H]4C[C@H](O)CC[C@@]4(C)[C@@H]3CC[C@@]21C,11.3% [at 11.4 µM],
N#Cc1ccc(COC(=O)Cn2nnc(-c3ccccc3)n2)cc1,-11.5%,
O=C1c2ccccc2C(=O)N1CCCSc1ccccc1,-2.3% [at 11.4 µM],
C/C(=C\c1ccco1)C1Nc2cccc3cccc(c23)N1,,15.8 µM (active)
O=C(O)[C@H](CCc1ccccn1)c1ccccc1,-5.3% [at 11.4 µM],
C[C@@H]1O[C@@H](O[C@@H]2[C@@H](O)[C@H](OCCc3ccc(O)c(O)c3)O[C@H](CO[C@@H]3O[C@H](CO)[C@@H](O)[C@H](O)[C@H]3O)[C@H]2OC(=O)/C=C/c2ccc(O)c(O)c2)[C@H](O)[C@H](O)[C@H]1O,5.1%,
c1ccc2sc(SCCSc3nc4ccccc4s3)nc2c1,-3.1% [at 11.4 µM],
CCCCN(CC)C(=O)CN(C)S(=O)(=O)c1cccc2nsnc12,-4.7%,
CC(C)n1c(SCC(=O)Nc2ccccc2N2CCCCC2)nc2c1c(=O)n(C)c(=O)n2C,5%,
COc1ccc(CNC(=O)c2cc3c(=O)n4ccccc4nc3n(CC3CCCO3)c2=N)cc1 (configuration not stated),,2.51 µM (active)
CCc1ccc(N(CC)c2ncnc3nc[nH]c23)cc1,14.7%,
O=C(CN1CCN(c2ccc(F)cc2)CC1)Nc1cccc(C(F)(F)F)c1,-3.8%,
COc1ccc(C(=O)N/N=C2/C(=O)c3c(C)cc(C)cc3CC2(C)C)cc1,,5.01 µM (active)
Cc1c(C)c2c(c(C)c1O)CC[C@@](C)(CN1CCN(c3cc(N4CCCC4)nc(N4CCCC4)n3)CC1)O2,,12.6 µM (active)
COC(=O)C1(C)C=CC2(CCCCC2)N1C(C)=O (configuration not stated),-2.6%,
c1ccc2c(Nc3ccncc3)nc(-c3ccoc3)nc2c1,,7.94 µM (active)
CCc1c(C)nc(N)n2c(SCC(=O)N3CCN(c4ccccc4)CC3)nnc12,1.5%,
CC[N+](C)(CC)CCC[n+]1c(-c2ccccc2)c2cc(N)ccc2c2ccc(N)cc21,,1.58 µM (active)
CCCc1cc(=O)[nH]c(SCc2ccc(C#N)cc2)n1,2.2%,
O=c1nc(N2CCOCC2)nc2n1CCO2,-11.4%,
COCCNc1ncnc2ccc(-c3ccccc3CN(C)C)cc12,4.2%,

Compound,"activity change, negative = inhibition",Potency
C[C@]12C=CC(=O)C=C1CC[C@@H]1[C@@H]2C(=O)C[C@@]2(C)[C@H]1CC[C@]2(O)C(=O)CO,-6.3%,
COC(=O)N1CCC2(CCCN(c3ccncc3)C2)CC1,19.9%,
CN(C(=O)COc1ccccc1)c1nnc(-c2ccncc2)s1,-17.9%,
Oc1ccc(O)c2c(O)cccc12,,5.01 µM (active)
CCc1ccc2oc(-c3ccc(N)cc3)nc2c1,,25.1 µM (active)
O=c1c(CCc2ccccc2)nc2cnc(N3CCNCC3)nc2n1Cc1cccs1,19.3%,
COc1ccc(C(=O)Nc2ccc3c(c2)OCO3)cc1OC,-6%,
COc1cc(-c2nn3c(-c4cccc(C)c4)nnc3s2)cc(OC)c1OC,38.8%,
CC1(CCC(=O)OC2CCCCC2)OCCO1,-1.1% [at 11.4 µM],
COC(=O)[C@@]1(Cc2ccc(F)cc2)[C@@H]2[C@@H](CC(=O)[C@H]2CC(=O)C(=O)N2CCCC2)CN1C(=O)c1ccccc1,-4.8%,
CC[C@@H]1Cc2cc(O)ccc2C2=C1c1ccc(O)cc1C[C@H]2CC,,25.1 µM (active)
CCCCN(C)C(=O)c1ccc2c(c1)N(CC)C(=O)c1ccccc1S2(=O)=O,5.4%,
CCOc1ccccc1C(=O)NCc1ccco1,20.9%,
CCCCCCc1ccc(O)cc1O,-23.7%,
CCOC(=O)C(C)Oc1cccc2c(=O)n(CC(=O)N3CCc4ccccc43)ccc12 (configuration not stated),40.3%,
Cc1cc2ccccc2n2c(SCC(=O)N3CCN(C(=O)c4ccco4)CC3)nnc12,6%,
N#Cc1c(N)sc2c1CCN(C(=O)OCc1ccccc1)C2,,15.8 µM (active)
COc1cccc(Nc2ncc3ncc(=O)n(C4CC4)c3n2)c1,,12.6 µM (active)
Cc1cccn2c(=O)c3cc(C(=O)NCc4ccccn4)n(C)c3nc12,9.9%,
COC(=O)c1ccc(C(NC(=O)OCc2ccccc2)/C(C)=C/[C@@H](C)C(=O)NCc2cc(C)on2)cc1 (some centres not stated),-4.6%,
Cc1ccc2nc(-c3ccccc3)cc(C(=O)O)c2c1,1.3%,
Cc1nc(C)c(C(=O)Nc2cccc(C)c2C)o1,,15.8 µM (active)
O=C(O)c1nccnc1C(=O)Nc1ccc(Br)cn1,-1.2%,
CC(=O)N1CCC2(CC1)CCN(c1ccncc1)CC2,5.9%,
COc1cccc(-c2nc3cc(C)ccc3o2)c1,-7.9%,
COc1ccccc1CNc1ncncc1-c1cccc(NS(C)(=O)=O)c1,,inactive

Compound,"activity change, negative = inhibition",Potency
O=C(Cn1cnc2c(nnn2Cc2ccc(F)cc2)c1=O)NCc1ccc2c(c1)OCO2,7.3%,
O=C(CSc1nnc(-c2ccco2)o1)NCC(=O)c1ccccc1,-5.7%,
CC1=Nn2c(nnc2-c2ccccc2)SC1,1.3%,
Cc1cccc(OCC(O)Cn2c(=N)n(CCN3CCOCC3)c3ccccc32)c1 (configuration not stated),16%,
CO[C@@H]1/C=C\O[C@]2(C)Oc3c(C)c(O)c4c(O)c(c(CN(C)C)c(O)c4c3C2=O)NC(=O)/C(C)=C\C=C[C@@H](C)[C@@H](O)[C@H](C)[C@@H](O)[C@H](C)[C@H](OC(C)=O)[C@@H]1C,3.4% [at 11.4 µM],
CCOc1cc(N2CCOCC2)c(OCC)cc1NC(=O)COc1cccc2cccnc12,,25.1 µM (active)
CC(c1ccccc1)n1c(NCCCn2ccnc2)nc2c1c(=O)[nH]c(=O)n2C (configuration not stated),-3.1%,
Cc1cccc(C(=O)O)c1,0.9%,
CCCC(=O)Nc1ccc2c(c1)nc1n2CCSC1,-16.2%,
Cc1nn2c3ccccc3nc2n(C)c1=O,-16.6%,
CCC[C@@H]1C[C@@]1(CCC)C(NS(=O)(=O)c1cccc2cccnc12)c1ccc(Cl)cc1 (some centres not stated),-15.3%,
COc1cccc(-c2nc(Nc3ccncc3)c3ccccc3n2)c1,105%,
COCCCn1c2nc3ccccc3nc2c2c(=O)n(Cc3ccc(Cl)cc3)c(C)nc21,13.7%,
COCCn1c(=O)c(-c2cc(F)cc(F)c2)nc2cnc(N3CCNCC3)nc21,,3.16 µM (active)
COc1ccc(CCn2c(=N)c(C(=O)NCc3ccco3)cc3c(=O)n4cccc(C)c4nc32)cc1,,2 µM (active)
CCCS(=O)(=O)Nc1c(C(=O)O)[nH]c2ccccc12,,25.1 µM (active)
O=C1C(c2[nH]c3ccccc3c2O)=Nc2ccccc21,-20%,
Cc1cccc(NC(=O)C2CCN(S(=O)(=O)c3cccc4cccnc34)CC2)c1,1.5%,
C1CCC2OC2C1 (configuration not stated),2.7%,
O=C1c2ccccc2-c2ncnc3c(N4CCOCC4)cc(N4CCOCC4)c1c23,,5.01 µM (active)
CCCC[C@@H]1C[C@H]1C(NC(=O)c1ccco1)c1ccc(C(=O)OC)cc1 (some centres not stated),8.7%,
CCCC(C(=O)NCc1ccco1)N(C(=O)CNS(=O)(=O)c1ccccc1)C1CCCC1 (configuration not stated),-19.1%,
COc1ccc(Cl)cc1S(=O)(=O)Nc1cccc(C(=O)O)c1,11.9%,
CC(=O)Oc1ccccc1C(=O)Nc1ncc([N+](=O)[O-])s1,0.6%,
